Test results as given in PubChem BioAssay AID463173 (ICCB-Longwood Screening Facility, Harvard Medical School, 2010).
The campaign covered roughly 52,000 compounds. About 4,300 (8.3%) were called active. The entries come from a sample that favours actives as a whole. Unmarked numbers belong to inactive results. Cut-off read from the data, not from the text of the source: active = survival mostly below about 52% (no sharp cut-off); inactive = mostly above about 56%.

The compounds below were run on DeltatarO mutant (assay: growth inhibition of S. aureus wild type versus tarO mutant, primary screen, teichoic acid synthesis inhibitors, RN4220, OD600 (AID 463173)). Conditions: OD600, 18 h, hits give low values, screened at 18.75 µg/mL (by protocol).

SMILES	survival
CCOc1cc(C(=O)Nc2ccc(-c3nc4ncccc4o3)cc2C)cc(OCC)c1OCC	52% (active)
Cc1ccc(Cc2nc3ccccc3nc2SCC(=O)NCCC(C)C)cc1	112%
Cc1cccc(NC(=O)CSc2nc(-c3ccccc3Cl)nc3c2Cc2c(CO)cnc(C)c2O3)c1C	117%
Cc1cccc(NC(=O)CSc2cn(CC(=O)N3CCCC3)c3ccccc23)c1C	99%
CCOc1ccc(-c2nnc(SCC(=O)Nc3cccc(OC)c3)nc2-c2ccc(OCC)cc2)cc1	0% (active)
COc1ccc(Nc2nc(N)nc(CSc3nc4ccccc4s3)n2)cc1	21% (active)
O=C(CSc1oc(-c2ccco2)nc1S(=O)(=O)c1ccc(Cl)cc1)c1ccc(Cl)cc1	80%
Cc1ccccc1C(=O)Nc1nnc(S(=O)(=O)N2CCCc3ccccc32)s1	96%
Cc1cccc(NC(=O)c2ccc3c(c2)CCN3S(=O)(=O)c2ccccc2)c1C	38% (active)
Cc1ccc(N2CC(NC(=O)c3ccc(Br)o3)CC2=O)cc1C (centres undefined)	37% (active)
CCOc1cc(C2c3c(oc4ccccc4c3=O)C(=O)N2Cc2ccc3c(c2)OCO3)ccc1O (centres undefined)	81%
CCOc1ccc(CNS(=O)(=O)c2ccc3[nH]c(=O)ccc3c2)cc1	85%
CCOC(=O)c1c(C)[nH]c(C)c1S(=O)(=O)N1CCC(C(=O)NCc2ccccc2)CC1	81%
O=C(NCCc1csc(-c2cccc(F)c2)n1)c1ccc(Br)o1	83%
COC(=O)CC1=C(C(=O)OC)C(c2ccc(C(=O)OC)cc2)C(C#N)=C(N)O1 (centres undefined)	77%
COc1ccc(OC)c(NC(=O)c2ccc(-c3nc(COc4ccccc4)c(C)o3)cc2)c1	62%
Cc1ccc(S(=O)(=O)Nc2c(C)nc3nc(C)[nH]n3c2=O)c(C)c1	117%
COc1ccc2nc3sc(C(=O)NCCc4ccc(Cl)cc4)cc3cc2c1	103%
Cc1cc(C)c2c(CC(=O)Nc3cc(C(F)(F)F)ccc3Cl)coc2c1	66%
Cc1ccccc1C(=O)OCc1cc(=O)n2c(C)csc2n1	109%
CCc1ccc2oc(-c3ccc(C)c(NC(=O)/C=C/c4ccco4)c3)nc2c1	83%
Fc1ccc(-c2cc(C(F)(F)F)nc(NCc3ccccc3)n2)cc1	85%
COc1ccccc1NC(=O)N1c2ccccc2Sc2ccccc21	-6% (active)

SMILES	survival
CCCCNc1nc2c(c(=O)n(Cc3ccccc3)c(=O)n2C)n1C	66%
O=C(Nc1cnn(Cc2ccc(Cl)cc2Cl)c1)c1noc2c1CCc1ccccc1-2	47% (active)
Cc1ccccc1S(=O)(=O)Cc1ccc(C(=O)NCCc2ccccc2)o1	76%
COc1ccc(Cl)cc1NC(=O)c1nn(C)c2c1CS(=O)(=O)c1ccccc1-2	53%
CCOC(=O)c1cccc(NC(=O)CCNS(=O)(=O)c2cccc3nonc23)c1	46% (active)
Cc1ccc(C)c(Nc2nn3c(=O)c4ccc(C(=O)NCc5cccs5)cc4nc3s2)c1	65%
COc1cccc(CNc2ccc3c(c2)ncn3C)c1OC	122%
COc1ccc(S(=O)(=O)c2c(Nc3ccccc3F)sc(C(=O)c3cccc(OC)c3)c2N)cc1	97%
Cc1ccc(CSC2=Nc3ccccc3C3=NC(CCC(=O)NCc4cccs4)C(=O)N23)cc1 (centres undefined)	94%
CCS(=O)(=O)N1CCc2cc(C(=O)NCc3ccc(Cl)cc3)ccc21	92%
CCc1c(C)sc2c1CCN(Cc1ccccc1F)C2c1ccccc1 (centres undefined)	102%
Cn1c(=O)nc2n(-c3ccc(Br)cc3)c3cccc(Cl)c3cc-2c1=O	80%
CCOc1ccc(S(=O)(=O)N(CC(=O)Nc2cccnc2)c2ccccc2)cc1	114%
CCc1ccc(CNC(=O)c2ccc3c(c2)nc2n3CCCCC2)cc1	79%
O=C(CSc1nc2ccccc2n1Cc1ccc(F)c(Cl)c1)N1CCN(c2ccc(F)cc2)CC1	61%
CCOc1ccc(CN2CCc3nc(N4CCN(c5ccccn5)CC4)ncc3C2)cc1OC	120%
CCCn1c(CCC(=O)Nc2cc(OC)cc(OC)c2)nc2cccnc21	78%
CCOC(=O)CCNC(=O)N1CCN(S(=O)(=O)c2ccc3c(ccn3C)c2)CC1	89%
Cc1ccc(N2CC(NC(=O)CCCc3ccccc3)CC2=O)cc1 (centres undefined)	66%
CC(C)(C)C1CCc2c(sc(NC(=O)c3ccco3)c2C(=O)Nc2ccccc2Cl)C1 (centres undefined)	135%
CC1=C(C(=O)OCc2ccc(C)cc2)C(c2ccccc2C(F)(F)F)CC(=O)N1 (centres undefined)	124%
COC(=O)c1ccc(NC(=O)Cn2cnc3c2c(=O)n(C)c(=O)n3C)cc1	80%
COc1ccc(CN2CCCN(CC(=O)Nc3ccc4c(c3)OCCO4)S2(=O)=O)cc1	74%

SMILES	survival
O=C(NCCc1nc2ccccc2n1Cc1ccccc1)c1ccco1	113%
Cc1cc(C)cc(Nc2sc(C(=O)c3ccccc3)c(N)c2S(=O)(=O)c2ccccc2)c1	101%
COc1cc(NC(=O)CCc2c(C)nc3c4c(C)cc(C)nc4nn3c2C)cc(OC)c1	74%
COc1ccc(C(=O)NCCSc2ccccn2)cc1	78%
O=C(NCc1ccccc1F)C(=O)NCC(c1cccs1)S(=O)(=O)c1cccs1 (centres undefined)	83%
O=S(=O)(Nc1ccc(Br)cc1F)c1ccc2nc(-c3ccccc3)[nH]c2c1	72%
Cc1ccc(S(=O)(=O)c2nc(-c3cccs3)oc2N2CCCCC2)cc1	39% (active)
Cc1cc(C)c2c(-n3cccc3)c(C(=O)NCCCN3CCCCC3C)sc2n1 (centres undefined)	93%
O=C1c2ccccc2C(=O)C1(O)N1CCOCC1	85%
CN(C(=O)C(=O)Nc1ccc2nc3n(c(=O)c2c1)CCCCC3)c1cccc(C(F)(F)F)c1	76%
Cc1cc(C)cc(Oc2nc3ccccn3c(=O)c2/C=C(\C#N)c2nc3ccccc3s2)c1	60%
N#CCNS(=O)(=O)c1ccccc1	97%
CCOc1ccc(CN2C(=O)C(=O)c3cccc(C)c32)cc1OC	118%
Cc1ccc(Sc2c(C)nn(C(=O)c3ccc(Cl)cc3)c2C)cc1	19% (active)
CCOc1ccc(NC2=NCCC(=O)N2Cc2cccs2)cc1	83%
CCOc1ccc(C2c3c(oc4ccccc4c3=O)C(=O)N2Cc2ccc3c(c2)OCO3)cc1 (centres undefined)	36% (active)
Cc1cc2[nH]c(=O)c(=O)[nH]c2cc1S(=O)(=O)N1CCN(c2cccc(C(F)(F)F)c2)CC1	78%
Cc1ccc(Cn2c(=O)n(Cc3ccccc3)c(=O)c3oc4ccccc4c32)cc1	69%
Cc1cc(C)c(NS(=O)(=O)c2ccc3c(c2)NC(=O)CCS3)c(C)c1	76%
Cc1ccc(C)c(NC(=O)Cn2c(=O)n(Cc3ccccc3)c(=O)c3oc4ccccc4c32)c1	62%
CCOC(=O)c1cc2occc2n1CCc1ccccc1	101%
O=C(CSc1nccn1Cc1ccccc1)Nc1ccc2c(c1)OCCO2	71%
O=C(CN1C(=O)COc2ccc(S(=O)(=O)N3CCCCCC3)cc21)Nc1cccc(Cl)c1	60%

SMILES	survival
COc1ccccc1CNS(=O)(=O)c1ccc2c(c1)NC(=O)CC(=O)N2	89%
Cc1nnc(Nc2ccc(C(=O)O)cc2)[nH]c1=O	108%
COc1cccc2c1Oc1ncccc1N(C(=O)Nc1ccc(F)c(Cl)c1)C2	135%
CCn1c(=NC(=O)c2ccc3c(c2)OCCO3)sc2c(C)ccc(OC)c21	120%
COc1ccc(C(=O)N(Cc2ccc(C(C)C)cc2)C2CCS(=O)(=O)C2)cc1 (centres undefined)	62%
COc1ccc2oc(-c3ccc(C)c(NC(=O)COc4cc(C)cc(C)c4)c3)nc2c1	43% (active)
COc1ccc(CC(=O)Nc2cc(-c3cn4cccnc4n3)ccc2OC)cc1	91%
Cn1nc(C(=O)N2CCN(c3ccccc3F)CC2)c2c1-c1ccccc1SC2	32% (active)
COc1ccc(CN(C)c2ccc(-c3nc(-c4ccccc4)no3)cc2[N+](=O)[O-])cc1	71%
COC(=O)c1cc(Nc2nc3ccccc3nc2NS(=O)(=O)c2ccc(C)cc2)ccc1Cl	29% (active)
Cc1ccc(/C=C/c2onc(C)c2S(=O)(=O)N2CCC(C(=O)N3CCN(c4cccc(C)c4)C(C)C3)CC2)cc1 (centres undefined)	67%
CC1CCN(c2oc(-c3cccs3)nc2S(=O)(=O)c2ccc(Cl)cc2)CC1	17% (active)
CN1C(=O)C(=C(C#N)C#N)c2cc(Br)ccc21	98%
Cc1ccc(S(=O)(=O)Nc2nc3c(s2)C(=O)CC(C)(C)C3)cc1	91%
COC(=O)CSc1ncc(C#N)c(N)n1	110%
CCOc1ccc(Nc2c(S(=O)(=O)c3ccc(C)cc3)cnc3ccccc23)cc1	43% (active)
Cc1ccc(Cn2cc(S(=O)(=O)c3ccc(Cl)cc3)c(=O)c3cc4c(cc32)OCO4)cc1	77%
NC(=O)Cn1cc(F)c(=O)[nH]c1=O	87%
O=C(NCCc1ccc(Cl)cc1)c1ccc2c(c1)N(Cc1ccccc1)CCS2	102%
CCCCOC(=O)c1cccc(NC(=O)/C=C/c2ccccc2Cl)c1	14% (active)
